Rows were chosen to be rich in hits. Some 6.7% of all compounds tested hit in one or more screens of this group.
MCF10A rereplic: A quantitative high throughput screen for small molecules that induce DNA re-replication in MCF 10a normal breast cells; Potency, µM (top dose mostly 46.1 µM), without a hit: at the top dose activity, positive = re-replication, usual class: activators; AID 624296, 2012; MCF 10A DNA re-replication, Hoechst nuclear intensity, 48 h; 350,000 compounds, 2.9% hits; note: % of control where 0% means no effect; nearly all actives have a fitted effect of over 50% in size
PINK1 modulator: A Quantitative High throughput Screen to Identify Chemical Modulators of PINK1 Expression; PINK1 immunofluorescence, high-content cytometry, 24 h; 410,000 compounds, 0.2% hits; AID 624263, 2012; Potency, µM (titrated, usually from 76.6 µM), inactives show at the highest dose activation (PINK1 increase), actives largely listed as activators; active = well fitted activation curve with a large enough effect; inconclusive = small, poorly fitted or top-dose-only effect; cell line not stated here; note: % of control where 0% means no effect; nearly all actives have a fitted effect of over 65% in size
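Stable cell line treated 24 h with compounds at 5 concentrations (CCCP controls), then fixed and immunostained for PINK1 plus nuclear and cell stains; PINK1 immunofluorescence quantified by laser-scanning microplate cytometry.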
SW480 rerep: A quantitative high throughput screen for small molecules that induce DNA re-replication in SW480 colon adenocarcinoma cells | AID 624297, 2012 | 340,000 compounds, 1.8% hits | Potency, µM (doses to about 46.1 µM), inactives show top-dose re-replication activation, hits mostly activators | SW480 DNA re-replication, Hoechst DNA content imaging, 48 h; note: % of control where 0% means no effect; nearly all actives have a fitted effect of over 55% in size
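Image-based read-out: total Hoechst fluorescence of nuclei (405 nm excitation, 500-530 nm emission), with hits raising the fraction of high-intensity nuclei. SW480 colon cells incubated 48 hr with compounds at 37 C.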
KB-V1 cytotox: qHTS assay for MDR1-selective chemotherapeutics: Primary screen using the drug-selected MDR subline cells KB-V1; KB-V1 MDR cells viability, CellTiter-Glo, 72 h; Potency, µM (titrated, usually from 46.1 µM), hits mostly cytotoxic; AID 1347076, 2019; 400,000 compounds, 3.4% hits; note: % is set by controls: 0 for no effect and ±100 for the full control effect; nearly all actives have a fitted effect of over 60% in size
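KB-V1 cells (P-gp-expressing MDR subline of KB-3-1) in phenol-red-free DMEM with 10% FBS were exposed to library compounds over a concentration series for 72 h at 37 degrees C. Viability read by CellTiter-Glo luminescence; concentration-effect curves fitted after normalization.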
KB-3-1 cytotox: qHTS assay for MDR1-selective chemotherapeutics: Primary screen using the parental adenocarcinoma cell KB-3-1; KB-3-1 viability, CellTiter-Glo ATP luminescence, 72 h; Potency, µM (highest dose often 46.1 µM), usual class: cytotoxic; 400,000 compounds, 1.4% hits; AID 1347075, 2019; note: % is set by controls: 0 for no effect and ±100 for the full control effect; nearly all actives have a fitted effect of over 60% in size
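Luminescent ATP read-out (CellTiter-Glo) measures survival of drug-naive KB-3-1 cells after 72 h compound exposure at 37 °C. Titration series was screened from lowest to highest concentration, with DMSO vehicle plates as background controls.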
* = called active by the depositor; i = inactive; ? = inconclusive; / = no result shown; [ ] = remark or other dose. Unless noted, calls come from the whole dose curve; as a rule, active = well fitted curve in the direction sought with a large enough effect; inconclusive = small, poorly fitted or top-dose-only effect, or another doubt; inactive = no such curve, though single readings can be large; an effect the other way counts as inactive or inconclusive. Potency is the fitted concentration of half-maximal effect.

SMILES	MCF10A rereplic	PINK1 modulator	SW480 rerep	KB-V1 cytotox	KB-3-1 cytotox
Cc1cc(N/N=C/c2ccc3c(c2)OCO3)nc2ccccc12	16.4µM*	?	?	i	i
CCOc1ccc(C(=O)Nc2ccc(-c3nc4ccccc4[nH]3)cc2)cc1Cl	/	/	/	?	i
CNC(=O)c1c(NC(=O)c2ccc(S(=O)(=O)N(C)c3ccccc3)cc2)sc2c1CCN(C(C)C)C2	14.6µM*	9.7%	?	?	i
Cc1ccccc1C(=O)NCC(=O)OC1CCCCC1=O (configuration not stated)	9.4%	-0.4%	0.2%	i	i
COc1ccc(C2=Nn3c(nnc3-c3ccco3)SC2)cc1OC	53.3%[0.0737 µM]	2.4%	-28.4%	?	i
CC(=O)[C@@]1(O)Cc2c(O)c3c(c(O)c2[C@H](O[C@H]2C[C@H](N)[C@H](O)[C@H](C)O2)C1)C(=O)c1ccccc1C3=O	/	0.4%	/	?	0.184µM*
Cc1ccc2c(c1)C(=O)N1[C@H]3c4cc(Cl)ccc4OC[C@@H]3[C@H](c3ccccc3)[C@]1(C)C(=O)N2	10.3µM*	7.9%	?	i	?
CSc1nc(-c2ccc(Cl)cc2)c(C#N)c(=O)[nH]1	-9.5%	1.5%	20.5%	i	i
CCOc1cc(/C=C\c2[nH]c(=O)[nH]c(=O)c2[N+](=O)[O-])ccc1OC(C)CC (configuration not stated)	?	-2.6%[38.3 µM]	23.1µM*	i	i
CCCNC(=O)c1cc(C2CCCCN2C(=O)c2cccs2)on1 (configuration not stated)	/	1.4%	/	i	i
CCOC(=O)/C=C(C)/C=C/C=C(C)/C=C/c1c(C)cc(OC)c(C)c1C	26.6µM*	/	1.2%	/	/
CC(=O)NC1=C(C#N)C(c2ccccc2)c2c(ccc3ccccc23)O1 (configuration not stated)	1.84µM*	0.1%	?	6.51µM*	18.4µM*
CNc1ccc(C=O)cc1I	/	0.3%	/	?	?
COC(=O)Nc1nc(-c2ccccc2)c(C(=O)c2ccccc2)s1	0.231µM*	5.9%	0.411µM*	?	0.164µM*
CC1CCC(NC(=O)C2CCN(C(=O)Nc3ccccc3)CC2)CC1 (configuration not stated)	?	1.6%	-1.4%	16.4µM*	i
CCOC(=O)c1cccc(NC(=O)CCn2c(-c3ccc(F)cc3)cc(C(=O)OCC)c2C)c1	/	-0.9%	/	?	i
O=C(/C=C/c1ccco1)Nc1sc2c(c1C(=O)O)CCC2	-0.7%	9.9%[38.3 µM]	0.5%	i	i
CCCn1nc(NC(=O)c2ccncc2)c2cc3ccccc3nc21	5.0%	3.4%	0.9%	i	i
Cc1cc(C(=O)CSc2n[nH]c(N)n2)c(C)n1-c1cc(F)ccc1F	0.4%	0.5%	-4.3%	i	i
Cc1ccc(-c2cc(C(=O)N3CCOCC3)c3ccccc3n2)cc1	8.8%	-0.9%	-0.8%	i	i
CCCCCCn1cc(C(=O)O)c(=O)c2cc(F)c(N3CCN(C(=O)OCC)CC3)cc21	-0.2%	3.7%	-3.7%	2.06µM*	i
COc1ccc(CN2CCCC(n3cc(C(=O)N4CCCCC4)nn3)C2)cc1OC (configuration not stated)	/	-1.1%	/	/	/
OCCN1CCN(c2ncnc3c2ncn3[C@H]2CN(Cc3ccc4c(c3)OCO4)C[C@@H](CO)O2)CC1	/	3.0%	/	i	i
CN(CC(=O)Nc1ccc(Cl)c(C(F)(F)F)c1)C(=O)C1CCC1	3.6%	-2.1%	-94.3%	i	i
O=C(Cn1nc2n(c1=O)-c1ccccc1SC2)N/N=C/c1ccncc1	?	1.6%	-5.3%	i	i
SMILES	MCF10A rereplic	PINK1 modulator	SW480 rerep	KB-V1 cytotox	KB-3-1 cytotox
COc1cc(=O)n2c(c1C(=O)NC(C)c1ccco1)CCN(C(=O)c1cc(C)cc(C)c1)CC2 (configuration not stated)	/	1.2%	/	/	/
CC(=O)C1(O)Cc2c(O)c3c(c(O)c2C(OC2CC(N)C(O)C(C)O2)C1)C(=O)c1c(O)cccc1C3=O (configuration not stated)	1.6%	-0.5%	?	?	0.581µM*
Cc1cc(NC(=O)c2ccc3nc(-c4ccccc4)c(-c4ccccc4)nc3c2)no1	9.2µM*	16.7%[38.3 µM]	?	?	i
Cn1c(N=Nc2ccccc2)nc2ccccc21	?	0.5%	?	8.2µM*	i
OCC1(CCCc2ccccc2)CCN(Cc2cnc(N3CCOCC3)s2)CC1	?	-1.8%	-3.0%	?	20.6µM*
CCOC(=O)C1=C(c2ccccc2)NC(=S)NC1c1cc([N+](=O)[O-])ccc1OC (configuration not stated)	-2.2%	0.3%	17.0%	i	i
COC(=O)c1ccccc1-c1cc(C)cc2c1OC(CNC(=O)c1ccn(C)n1)C2 (configuration not stated)	/	0.5%	/	/	/
O=C(c1cccc(Cl)c1)N1CCN(c2ccc3c(c2)C2CC3CCN2C(=O)OCc2ccccc2)CC1 (configuration not stated)	/	-1.0%	/	16.4µM*	?
CCC1(C2CCN(C(=O)c3ccc(C)c(C)c3)CC2)NC(=O)N(CCc2scnc2C)C1=O (configuration not stated)	/	0.5%	/	/	/
COc1ccc(NC(=O)CSc2nc3ccc(Nc4nc(N5CCOCC5)nc(N5CCOCC5)n4)cc3s2)cc1	2.06µM*	-1.2%	13.0%	i	i
COc1cc(C(=O)NCc2cccc3ccccc23)cc(Cl)c1OC	?	-0.5%	15.0%	18.4µM*	i
COc1cccc2c1C(CO)N1C(C#N)C3CC(C(=O)O)C(C1C2)N3C (configuration not stated)	-5.6%	1.2%	0.92µM*	0.206µM*	0.0259µM*
CC1(C(=O)NC2CCCC2)CCC(=O)N1C1CCN(Cc2ccccc2)CC1 (configuration not stated)	/	2.1%	/	i	i
CC1(C)CC(=O)C2=C(C1)NC(SCC(=O)Nc1ccccc1)=C(C#N)C2c1ccco1 (configuration not stated)	16.4µM*	2.2%	?	i	i
COCC1CCCCN1C(=O)c1cc(COc2ccc3ncccc3c2)on1 (configuration not stated)	3.1%	4.2%	-7.0%	?	?
Cc1ccc(/C=C2\SC(=S)N(CCCC(=O)Nc3cc(C)on3)C2=O)cc1	2.5%	-0.8%	2.6%	?	i
Oc1c(Cl)cc(Cl)cc1/C=N/NC(=S)NC1CC2C=CC1C2 (configuration not stated)	7.31µM*	23.1%	18.4µM*	i	?
COc1cccc(C(N)c2nc(-c3csc4ccccc34)cs2)c1 (configuration not stated)	/	5.7%	/	8.2µM*	7.31µM*
CC(=O)c1ccc(-n2nnnc2SCC(=O)N2CCc3ccccc3C2)cc1	-3.1%	0.4%	?	11.6µM*	i
COC(=O)c1ccc(N2CN=C(c3ccc(C)cc3)NC2=S)cc1	25.9µM*	6.5%	-1.0%	i	i
Cn1c(=O)c(C(=O)NNC(=O)c2ccc(Br)cc2)c(O)c2ccccc21	23.1µM*	?	21.2%	?	25.9µM*
C=CCNC(=S)N1CCN(c2ccc([N+](=O)[O-])cc2)CC1	11.3%	-1.7%	-3.8%	14.6µM*	i
CC(C)(C)c1ccc(OCCCNC2CCCC2)cc1	16.4µM*	21.1%	?	?	?
COCCN1C(=O)CN(S(C)(=O)=O)CC1(C)C(=O)Nc1ccc2c(c1)OCCO2 (configuration not stated)	/	/	/	i	i

Compound activity from PubChem.
